# Screens as filed in PubChem BioAssay.
# TIM10 inh: growth inhibitors of TIM10 yeast strain; S. cerevisiae TIM10 strain growth, BacTiter-Glo luminescence, 24 h; inhibition, % at 10 µM; 330,000 tested, 1.4% active; AID 463195;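 active means inhibition of 40% or more at the single tested concentration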;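 further: wild-type TIM10 isogenic control strain grown at permissive 25 °C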
# PfHsp90 yeast 2: inhibits growth of yeast expressing Plasmodium falciparum Hsp90 | S. cerevisiae expressing PfHsp90, BacTiter-Glo ATP, 48 h; yeast lacking PDR1 and PDR3 efflux regulators | inhibition, % at 9.4 µM | 310,000 tested, 0.32% active;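 active means every replicate shows inhibition above about 80%, whatever the replicate mean, limit read from the data; inconclusive means mean inhibition reaches the set limit but some replicate falls short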;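 further: 0% = DMSO neutral controls and 100% = 20 µM radicicol positive controls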
# SKKanGAS inh: SKKanGAS growth inhibition; S. pyogenes SKKanGAS, kanamycin growth, BacTiter-Glo, 6 h; inhibition, % at 7.5 µM; 300,000 tested, 1.3% active; AID 1662;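 active means mean replicate score, as percent of positive control median, at least 50; inconclusive means mean below 50 but one replicate at or above 50; inactive means mean and every replicate below 50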;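 further: strain carries kanamycin resistance gene driven by streptokinase promoter and grows in 40 µg/ml kanamycin; loss of luminescence reflects streptokinase promoter inhibition or plain growth inhibition; 0% = median of DMSO wells and 100% = positive control at its reference dose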
# Calb FLC: affects C. albicans growth with fluconazole; C. albicans CaCi-2 (fluconazole-resistant clinical isolate) + fluconazole, Alamar Blue growth, 48 h; growth inhibition, % (no concentration beside the values); 300,000 tested, 0.57% active; AID 1979;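 active means growth inhibition above about 58% in most replicates, limit read from the data, passing the limit was not always enough; inconclusive means exactly half the replicates above a set limit; inactive means most replicates below a set limit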;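 further: all wells also contain fluconazole at 8 µg/ml as a sub-toxic cotreatment; 0% = median of DMSO wells and 100% = median of geldanamycin control wells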
# tim10-1 inh: tim10-1 yeast growth inhibition. 330,000 tested, 2.2% active. inhibition, % at 20 µM. S. cerevisiae tim10-1 ts strain growth, BacTiter-Glo, 24 h;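 active means inhibition of at least 40%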;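 further: mutant grown at 25 °C; 0% = DMSO wells with yeast and 100% = wells holding no yeast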
# tim23-1 inh: inhibits growth of tim23-1 mutant yeast; S. cerevisiae tim23-1 growth, BacTiter-Glo luminescence, 24 h; inhibition, % at 20 µM; 330,000 tested, 1.3% active;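 active means growth inhibition of the mutant yeast at or above 50%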;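 further: temperature-sensitive mutant grown at 25 °C; plate controls were DMSO-treated mutant yeast for no effect and medium wells lacking yeast for full effect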
# tim23-1 conf: confirmation of tim23-1 mutant yeast growth inhibitors; shares compounds with tim23-1 inh; inhibition, % at 20 µM; S. cerevisiae tim23-1 growth, BacTiter-Glo luminescence, 24 h; 4,400 tested, 83% active;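 active means inhibition above about 39% in either of two replicate wells at 20 µM, limit read from the data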;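 further: temperature-sensitive tim23-1 mutant grown at 25 °C; 0% = DMSO wells with yeast and 100% = medium wells without yeast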
# Active calls of the source: *; ? = inconclusive; · = no result shown; + = active, no number. A selection: hits, their analogues and other compounds. The true share with any hit is near 4.7%.
SMILES,TIM10 inh,PfHsp90 yeast 2,SKKanGAS inh,Calb FLC,tim10-1 inh,tim23-1 inh,tim23-1 conf
CC(=O)NS(=O)(=O)c1ccc(NC(=O)c2ccc(S(=O)(=O)N3CCCC3)cc2)cc1,3,·,·,·,-5,6,·
COc1ccc(N2C(=O)CC(NCc3cccs3)C2=O)cc1 (stereo not drawn),1,-24,0,1,-4,55*,13
COc1ccc(N2CCC(CNC(=S)Nc3ccc(C)cc3C)C2)cc1 (stereo not drawn),30,6,12,-11,8,53*,68*
CCC1=NN2C(=N)/C(=C\c3cccn3-c3ccc(Br)cc3)C(=O)N=C2S1,·,-5,38,52,·,·,·
COc1ccc(OC)c(-c2csc(NC(=O)Cc3ccccc3F)n2)c1,13,-31,0,-15,15,51*,46*
Cc1cc(Nc2ccccc2)nn1C(=O)c1ccccc1,30,-17,-3,2,0,51*,52*
O=C(Nc1ccc(F)cc1)c1nc(S(=O)(=O)Cc2ccccc2)ncc1Cl,3,96*,-6,-6,31,61*,-126
CCCCCCCc1c(O)nc(SCC(=O)O)[nH]c1=O,-14,-3,-8,-2,10,5,·
CC(C)CC(=O)NC(c1cccs1)c1ccc2cccnc2c1O (stereo not drawn),-43,104*,?,107*,33,52*,65*
COc1ccc(OC)c2c1sc(=NC(=O)C(C)C)n2C,24,8,3,26,31,53*,47*
O=c1c(O)c(-c2ccccc2)oc2cc(O)cc(O)c12,-7,17,·,·,-7,58*,61*
O=C1c2ccccc2C(=O)c2c1cccc2-n1nnc2ccccc21,-3,-18,3,1,-19,1,·
COc1ccccc1C(=O)Nc1nnc(-c2ccc3c(c2)CCCC3)o1,39,-43,58*,-3,25,52*,56*
Fc1ccc(-c2n[nH]c(=S)n2Cc2ccccc2)cc1,36,-16,-2,-1,16,56*,29
CCOC(=O)c1cccc(OC(=O)CCNC(=O)c2ccc(Cl)cc2)c1,21,3,·,·,-12,57*,51*
CC(=O)C(Cc1ccccc1)NC(=O)COC(=O)c1ccc(-n2cnnn2)cc1 (stereo not drawn),-4,·,·,·,-3,3,·
C=CCn1c(SCc2cc(=O)n3ccsc3n2)nc2cc(Cl)ccc2c1=O,29,42,-1,7,27,55*,59*
COCCCN(C(=S)Nc1cc(Cl)cc(Cl)c1)C(C)c1ccccn1 (stereo not drawn),25,2,18,-2,27,63*,53*
COc1ccc(OC)c(NC(=O)c2nc(S(=O)(=O)Cc3ccccc3)ncc2Cl)c1,34,100*,-12,6,11,73*,-43
COc1ccc2c(c1)[C@H]1[C@H](CO2)[C@H](c2ccccc2)[C@]2(C)C(=O)Nc3ccc(C)cc3C(=O)N12,12,+,·,·,21,51*,43*
Cc1c(C(=O)N(C)C2CC(C)(C)NC(C)(C)C2)oc2c(F)cccc12,7,-10,-2,2,-17,-15,·
COc1ccc(NC(=O)/C(C#N)=C/c2cccnc2)c(OC)c1,27,29,16,13,31,50*,44*
CC1=CC2=NC(=O)C(c3ccccc3)C(=O)N2C=C1 (stereo not drawn),·,-9,·,·,·,·,·
COc1ccc(OC)c(NC(=O)COC(=O)C2CCCCC2)c1,14,·,·,·,8,25,·
Cc1ccc(NC(=O)CCS(=O)(=O)c2cccc3nonc23)cc1,-18,-3,1,11,11,18,·
SMILES,TIM10 inh,PfHsp90 yeast 2,SKKanGAS inh,Calb FLC,tim10-1 inh,tim23-1 inh,tim23-1 conf
COCCCN(C(=S)Nc1cc(Cl)cc(Cl)c1)C(C)c1ccncc1 (stereo not drawn),23,3,-2,-6,17,50*,47*
COc1cc([N+](=O)[O-])cc(/C=N/NC(=O)C(C)Nc2ccccc2C)c1O (stereo not drawn),6,3,8,-6,8,6,·
N#C/C(=C\c1ccc(O)c([N+](=O)[O-])c1)C(=O)NCc1ccccc1,1,-16,5,1,15,20,·
CCOC(=O)c1nnsc1NC(=O)Nc1ccc(OC)cc1,8,-6,6,-27,-14,84*,2
Cc1cccc(NC(=O)/C(C#N)=C/c2ccc(Cl)cc2)n1,32,-2,2,0,30,60*,68*
O=C(Nc1ccc(F)cc1F)c1cc(Cl)sc1Cl,14,0,-2,1,-1,3,·
CC(C)CCN(C(=O)c1ccccn1)c1c(N)n(Cc2ccccc2)c(=O)[nH]c1=O,-6,-6,·,·,0,0,·
O=C(Cc1ccccc1[N+](=O)[O-])OCc1cccc([N+](=O)[O-])c1,-4,·,-1,-1,22,26,·
COc1cc(/C=C(\C#N)C(=O)N2CCOCC2)cc(Br)c1O,5,9,0,5,-8,12,·
O=C(Nc1cc2c3c(c1)CC(=O)N3CCC2)c1ccc(Cl)cc1,-3,9,-4,3,-21,3,·
CC(=O)Nc1ccc(S(=O)(=O)NCc2nc(-c3cccc(C)c3)no2)cc1,13,-4,21,-3,6,-7,·
O=C(NC1CCCCCC1)c1c(O)nc2sccn2c1=O,37,-10,34,-3,39,69*,46*
COc1ccc(C(=O)C2CCCN(C(=O)c3cc(C)nc(C)n3)C2)cc1OC (stereo not drawn),13,10,-1,-1,4,10,·
NNc1nc2ccc(F)cc2s1,5,2,3,-9,13,20,·
COc1ccc(S(=O)(=O)N2CCN(C(=O)c3ccc4ccccc4n3)CC2)cc1,36,-3,·,·,38,58*,61*
Cn1c(=O)c(C(=O)c2ccccc2)c(O)c2ccccc21,-11,·,-2,2,-38,-2,·
O=C(C=Cc1ccccc1)c1cc(Br)ccc1O,·,-1,·,·,·,·,·
c1ccc(-c2nc3ccccc3[nH]2)cc1,22,4,1,1,-15,50*,46*
